Results on 20 compounds are retold here after PubChem BioAssay (Tox21).

Values without a mark were called inactive. Inconclusive results are not listed. Calls of active or inactive are those of the source. Calls come from the whole dose curve; as a rule, active = well fitted curve in the direction sought with a large enough effect in the repeat runs; inconclusive = weak or mixed curves; inactive = no such curve, though single readings can be large; an effect the other way counts as inactive or inconclusive.

The nature of test [1]: Caspase-3/7 induction in HepG2 cells by small molecules, qHTS assay (AID 1346978). Note: nearly all actives have a fitted effect of over 15% in size. Note: potency is the fitted concentration of half-maximal effect. The essentials:
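Caspase-3/7 induction was measured by Caspase-Glo 3/7 luminescence (30 min, room temperature) after a 17 hr compound exposure of wild-type HepG2 cells seeded at 2,000 per well and pre-incubated 5 hr.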

Test [2] is described as follows: Caspase-3/7 induction in CHO-K1 cells by small molecules, qHTS cell viability counter screen (AID 1346979). Note: nearly all actives have a fitted effect of over 35% in size. Note: potency is the fitted concentration of half-maximal effect. The essentials:
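Following a 5hr settling period, CHO-K1 cells at 1,500 per well received DMSO-dissolved compounds. Cell viability was quantified 16hr later by CellTiter-Fluor fluorescence, measured after 1hr with reagent at 37C.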
(In general: qHTS replaces the single test concentration by a dilution series.)

Test [3] can be described thus: Caspase-3/7 induction in HepG2 cells by small molecules, qHTS cell viability counter screen (AID 1346981). Note: nearly all actives have a fitted effect of over 30% in size. Note: potency is the fitted concentration of half-maximal effect. The essentials:
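Cell viability is measured as a cytotoxicity counter screen alongside the Caspase-Glo 3/7 readout in identical wells. Wild-type HepG2 cells are treated with test compounds for 16 hr at 37 C before CellTiter-Fluor addition and a 1-hr incubation.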

Test [4] addresses Nuclear receptor subfamily 1 group I member 2 (Homo sapiens) (UniProt O75469). The test can be described thus: Human pregnane X receptor (PXR) small molecule agonists, qHTS assay (AID 1346982). Note: nearly all actives have a fitted effect of over 35% in size. Note: potency is the fitted concentration of half-maximal effect. Put shortly:
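Cells: HepG2 stably carrying PXR-Luc. Medium held 5% charcoal-stripped FBS. Compounds in DMSO added after 5 hr plating, incubated 24 hr, then luminescence quantified with ONE-Glo.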

Test [5] has as its target Cytochrome P450 2C9 (Homo sapiens) (UniProt P11712). Nature of the test: Cytochrome P450 Family 2 Subfamily C Member 9 (CYP2C9) small molecule antagonists: luciferase reporter qHTS assay (AID 1671198). Note: nearly all actives have a fitted effect of over 50% in size. Note: potency is the fitted concentration of half-maximal effect. The essentials: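 Enzyme-substrate mix preincubated with compound 10 min at room temperature; reaction started with NADPH regeneration solution, 1 h 37C. Luminescent luciferin product read after 20 min detection reagent.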
Background: A reporter such as luciferase makes a cellular process visible.

Test [6] concerns the target Cytochrome P450 1A2 (Homo sapiens) (UniProt P05177). Nature of the test: Cytochrome P450 Family 1 Subfamily A Member 2 (CYP1A2) small molecule antagonists: luciferase reporter qHTS assay (AID 1671199). Note: nearly all actives have a fitted effect of over 50% in size. Note: potency is the fitted concentration of half-maximal effect. Put shortly: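 Compounds were incubated with CYP1A2 and a luminogenic proluciferin substrate for 10 min at room temperature before the reaction was started with NADPH regeneration solution. After 1 h, detection reagent was added and light output, proportional to CYP activity, was recorded.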

The target in test [7] is Voltage-gated inwardly rectifying potassium channel KCNH2 (Homo sapiens) (UniProt Q12809). The test can be described thus: Human Ether-a-go-go-Related Gene (hERG) channel small molecule antagonists: fluorescence cell-based qHTS assay (AID 1671200). Note: nearly all actives have a fitted effect of over 50% in size. Note: potency is the fitted concentration of half-maximal effect. The essentials:
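In this thallium-flux screen, overnight-cultured U2OS cells bearing the channel are dye-loaded in darkness for an hour, rested 10 min at room temperature, and then monitored kinetically at 480/540 nm for two minutes post-stimulus.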

In test [8] the target is Cytochrome P450 3A4 (Homo sapiens) (UniProt P08684). The test can be described thus: Cytochrome P450 Family 3 Subfamily A Member 4 (CYP3A4) small molecule antagonists: luciferase reporter qHTS assay (AID 1671201). Note: nearly all actives have a fitted effect of over 50% in size. Note: potency is the fitted concentration of half-maximal effect. The essentials:
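CYP3A4 activity was followed with a P450-Glo proluciferin substrate. Test compounds in DMSO were preincubated 10 min; NADPH regeneration then ran 1 h, and light output was read 20 min after detection reagent.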

Test [9] deals with Nuclear receptor subfamily 1 group I member 2 (Homo sapiens) (UniProt O75469). The test can be described thus: Human pregnane X receptor (PXR) activation by small molecules, qHTS assay (AID 1346985). Note: nearly all actives have a fitted effect of over 40% in size. Note: potency is the fitted concentration of half-maximal effect. Put shortly: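 DPX-2 cells (HepG2 co-transfected with a PXR response element and a CYP3A4-promoter luciferase construct) were seeded at 2,000 per well, rested 5 hr at 37C, then exposed to DMSO-dissolved compounds for 24 hr. Activation was read as luciferase luminescence.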

Test [10] concerns the target Cytochrome P450 2D6 (Homo sapiens) (UniProt P10635). The test can be described thus: Cytochrome P450 Family 2 Subfamily D Member 6 (CYP2D6) small molecule antagonists: luciferase reporter qHTS assay (AID 1671196). Note: nearly all actives have a fitted effect of over 50% in size. Note: potency is the fitted concentration of half-maximal effect. Put shortly: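 Enzyme and proluciferin substrate were first combined with test chemical for 10 min at room temperature. Adding NADPH regeneration solution started a 1 h reaction, stopped with luciferin detection reagent and read by luminescence 20 min later.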

For test [11], the target named is Cytochrome P450 2C19 (Homo sapiens) (UniProt P33261). The test can be described thus: Cytochrome P450 Family 2 Subfamily C Member 19 (CYP2C19) small molecule antagonists: luciferase reporter qHTS assay (AID 1671197). Note: nearly all actives have a fitted effect of over 65% in size. Note: potency is the fitted concentration of half-maximal effect. The essentials: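 Quantitative high-throughput screen of the Tox21 library using CYP2C19 with proluciferin substrate. Reaction: NADPH regeneration, 37C, 1 h, after 10 min compound preincubation at room temperature. Readout: luminescence.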

Test [12] can be described thus: Caspase-3/7 induction in CHO-K1 cells by small molecules, qHTS assay (AID 1346980). Note: nearly all actives have a fitted effect of over 15% in size. The essentials: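 Luminescent Caspase-Glo 3/7 read (30min, room temperature) quantified apoptosis induction. Cells were wild-type CHO-K1, treated with compound for 17hr at 37 C and 5% CO2.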
Test [13] addresses Nuclear receptor subfamily 1 group I member 2 (Rattus norvegicus) (UniProt Q9R1A7). Nature of the test: Rat pregnane X receptor (rPXR) activation by small molecules, qHTS assay (AID 1346983). Note: nearly all actives have a fitted effect of over 20% in size. Note: potency is the fitted concentration of half-maximal effect. The following applies: rPXR luciferase reporter cells, One-Glo luminescence, 24 h; max activation: hits give high values. Put shortly: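 Luminescent readout (One-Glo luciferase, 30 min room temperature) followed 24 hr compound treatment at 37 C of rPXR cells plated 2,000 per well and preincubated 5hr; qHTS format with compounds delivered in DMSO.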

In test [14] the target is Nuclear receptor subfamily 1 group I member 2 (Homo sapiens) (UniProt O75469). Nature of the test: CYP3A4 induction through human pregnane X receptor (PXR) by small molecules, qHTS assay (AID 1346984). Note: nearly all actives have a fitted effect of over 40% in size. Note: potency is the fitted concentration of half-maximal effect. The essentials:
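Quantitative HTS in DPX-2 cells, i.e. HepG2 transfected with PXR response element and CYP3A4-promoter luciferase. Compounds in DMSO incubated 24hr at 37C; then P450-Glo CYP3A4 substrate, 3uM final, 3hr; One-Glo luminescence.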
% is set by controls: 0 for no effect and ±100 for the full control effect.

Sequence of Nuclear receptor subfamily 1 group I member 2 (Homo sapiens) (O75469 whole entry, looked up): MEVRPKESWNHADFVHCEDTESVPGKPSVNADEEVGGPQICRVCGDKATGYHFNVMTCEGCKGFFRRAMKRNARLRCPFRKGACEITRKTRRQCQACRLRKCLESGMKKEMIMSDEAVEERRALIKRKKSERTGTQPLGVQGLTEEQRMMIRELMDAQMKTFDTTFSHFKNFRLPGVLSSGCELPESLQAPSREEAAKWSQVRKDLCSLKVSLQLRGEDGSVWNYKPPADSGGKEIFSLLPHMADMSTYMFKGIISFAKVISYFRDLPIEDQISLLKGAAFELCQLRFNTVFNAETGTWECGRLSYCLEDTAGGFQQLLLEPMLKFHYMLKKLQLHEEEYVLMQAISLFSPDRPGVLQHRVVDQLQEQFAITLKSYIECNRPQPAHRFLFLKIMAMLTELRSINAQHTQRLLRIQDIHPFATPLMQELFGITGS
Sequence of Cytochrome P450 1A2 (Homo sapiens) (P05177 whole entry, looked up): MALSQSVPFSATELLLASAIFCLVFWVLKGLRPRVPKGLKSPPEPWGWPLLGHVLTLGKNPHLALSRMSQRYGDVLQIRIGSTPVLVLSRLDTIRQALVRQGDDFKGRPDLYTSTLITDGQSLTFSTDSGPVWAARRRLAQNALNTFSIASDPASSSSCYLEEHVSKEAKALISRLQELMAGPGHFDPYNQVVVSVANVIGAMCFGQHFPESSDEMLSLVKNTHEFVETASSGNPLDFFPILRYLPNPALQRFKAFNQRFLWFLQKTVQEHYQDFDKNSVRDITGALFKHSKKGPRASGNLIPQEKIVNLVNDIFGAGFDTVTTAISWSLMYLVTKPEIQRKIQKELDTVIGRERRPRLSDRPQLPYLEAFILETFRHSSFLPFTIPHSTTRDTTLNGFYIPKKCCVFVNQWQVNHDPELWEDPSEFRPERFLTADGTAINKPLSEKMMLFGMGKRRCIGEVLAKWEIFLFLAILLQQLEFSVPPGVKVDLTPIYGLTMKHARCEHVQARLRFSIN
Sequence of Voltage-gated inwardly rectifying potassium channel KCNH2 (Homo sapiens) (Q12809 whole entry, looked up): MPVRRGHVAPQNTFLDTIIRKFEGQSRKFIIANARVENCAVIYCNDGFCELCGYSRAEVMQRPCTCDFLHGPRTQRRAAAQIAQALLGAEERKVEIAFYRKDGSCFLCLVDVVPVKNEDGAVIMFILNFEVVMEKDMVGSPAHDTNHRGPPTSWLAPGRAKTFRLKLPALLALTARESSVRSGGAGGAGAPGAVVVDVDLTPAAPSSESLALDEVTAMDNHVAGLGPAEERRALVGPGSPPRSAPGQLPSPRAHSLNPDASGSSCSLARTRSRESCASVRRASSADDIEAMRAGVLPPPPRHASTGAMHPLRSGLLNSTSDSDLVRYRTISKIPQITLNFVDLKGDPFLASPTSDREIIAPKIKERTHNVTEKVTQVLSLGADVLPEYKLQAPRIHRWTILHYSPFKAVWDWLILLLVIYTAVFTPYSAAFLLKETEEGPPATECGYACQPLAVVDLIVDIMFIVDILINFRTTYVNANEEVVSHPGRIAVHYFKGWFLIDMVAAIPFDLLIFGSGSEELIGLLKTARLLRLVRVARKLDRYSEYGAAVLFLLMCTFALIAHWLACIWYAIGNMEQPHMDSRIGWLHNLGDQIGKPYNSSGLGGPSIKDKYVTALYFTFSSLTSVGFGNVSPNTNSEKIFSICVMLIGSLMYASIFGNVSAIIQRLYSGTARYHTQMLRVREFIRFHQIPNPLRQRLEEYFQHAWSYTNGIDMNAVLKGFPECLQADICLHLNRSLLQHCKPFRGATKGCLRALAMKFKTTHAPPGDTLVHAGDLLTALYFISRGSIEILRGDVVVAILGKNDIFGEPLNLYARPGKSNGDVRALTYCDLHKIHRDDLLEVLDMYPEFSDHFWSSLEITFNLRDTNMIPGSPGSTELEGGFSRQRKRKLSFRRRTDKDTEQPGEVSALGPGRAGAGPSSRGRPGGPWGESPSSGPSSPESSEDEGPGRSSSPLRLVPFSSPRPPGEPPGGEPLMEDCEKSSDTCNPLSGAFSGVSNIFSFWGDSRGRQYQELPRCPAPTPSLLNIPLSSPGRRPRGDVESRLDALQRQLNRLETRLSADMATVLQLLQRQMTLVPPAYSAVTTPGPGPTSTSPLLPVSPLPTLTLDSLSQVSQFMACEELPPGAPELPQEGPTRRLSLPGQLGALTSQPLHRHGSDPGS
Sequence of Cytochrome P450 3A4 (Homo sapiens) (P08684 whole entry, looked up): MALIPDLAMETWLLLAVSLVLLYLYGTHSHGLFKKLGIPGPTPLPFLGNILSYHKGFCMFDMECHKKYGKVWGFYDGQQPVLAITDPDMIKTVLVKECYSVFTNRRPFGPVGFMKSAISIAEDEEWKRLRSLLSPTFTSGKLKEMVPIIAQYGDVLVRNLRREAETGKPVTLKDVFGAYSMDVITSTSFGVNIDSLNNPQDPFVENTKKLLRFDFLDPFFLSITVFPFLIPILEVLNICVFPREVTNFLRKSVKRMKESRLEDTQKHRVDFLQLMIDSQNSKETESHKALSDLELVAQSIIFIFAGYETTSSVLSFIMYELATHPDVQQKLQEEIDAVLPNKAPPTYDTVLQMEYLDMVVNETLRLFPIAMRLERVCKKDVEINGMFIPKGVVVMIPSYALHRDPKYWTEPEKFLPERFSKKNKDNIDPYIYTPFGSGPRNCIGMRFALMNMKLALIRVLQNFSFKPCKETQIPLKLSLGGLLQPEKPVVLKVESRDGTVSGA
Sequence of Nuclear receptor subfamily 1 group I member 2 (Rattus norvegicus) (Q9R1A7 whole entry, looked up): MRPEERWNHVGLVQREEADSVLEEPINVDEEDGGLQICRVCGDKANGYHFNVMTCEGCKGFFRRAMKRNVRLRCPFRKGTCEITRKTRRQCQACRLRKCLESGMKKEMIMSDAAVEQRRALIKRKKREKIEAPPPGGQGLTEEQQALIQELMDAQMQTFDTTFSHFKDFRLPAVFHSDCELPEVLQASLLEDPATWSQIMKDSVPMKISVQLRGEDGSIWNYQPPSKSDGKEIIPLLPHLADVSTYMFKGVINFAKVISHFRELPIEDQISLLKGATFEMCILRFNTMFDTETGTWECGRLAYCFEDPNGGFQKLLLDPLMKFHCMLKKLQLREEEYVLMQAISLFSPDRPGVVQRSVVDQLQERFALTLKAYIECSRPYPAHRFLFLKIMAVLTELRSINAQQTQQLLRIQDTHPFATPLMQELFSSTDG
Sequence of Cytochrome P450 2C9 (Homo sapiens) (P11712 whole entry, looked up): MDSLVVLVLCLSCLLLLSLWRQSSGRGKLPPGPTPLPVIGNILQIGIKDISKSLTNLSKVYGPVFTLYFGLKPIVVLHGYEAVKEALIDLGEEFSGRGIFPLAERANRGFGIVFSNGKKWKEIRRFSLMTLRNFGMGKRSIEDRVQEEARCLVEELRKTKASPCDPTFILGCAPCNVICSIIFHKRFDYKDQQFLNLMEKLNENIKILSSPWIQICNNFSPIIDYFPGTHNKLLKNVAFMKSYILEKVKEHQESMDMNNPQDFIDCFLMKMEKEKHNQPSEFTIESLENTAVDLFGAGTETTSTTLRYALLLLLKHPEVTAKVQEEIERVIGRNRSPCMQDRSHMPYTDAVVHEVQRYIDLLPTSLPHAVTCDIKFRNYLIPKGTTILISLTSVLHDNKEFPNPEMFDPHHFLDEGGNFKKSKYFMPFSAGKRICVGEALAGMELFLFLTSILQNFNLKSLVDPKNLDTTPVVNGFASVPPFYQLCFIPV
Sequence of Cytochrome P450 2D6 (Homo sapiens) (P10635 whole entry, looked up): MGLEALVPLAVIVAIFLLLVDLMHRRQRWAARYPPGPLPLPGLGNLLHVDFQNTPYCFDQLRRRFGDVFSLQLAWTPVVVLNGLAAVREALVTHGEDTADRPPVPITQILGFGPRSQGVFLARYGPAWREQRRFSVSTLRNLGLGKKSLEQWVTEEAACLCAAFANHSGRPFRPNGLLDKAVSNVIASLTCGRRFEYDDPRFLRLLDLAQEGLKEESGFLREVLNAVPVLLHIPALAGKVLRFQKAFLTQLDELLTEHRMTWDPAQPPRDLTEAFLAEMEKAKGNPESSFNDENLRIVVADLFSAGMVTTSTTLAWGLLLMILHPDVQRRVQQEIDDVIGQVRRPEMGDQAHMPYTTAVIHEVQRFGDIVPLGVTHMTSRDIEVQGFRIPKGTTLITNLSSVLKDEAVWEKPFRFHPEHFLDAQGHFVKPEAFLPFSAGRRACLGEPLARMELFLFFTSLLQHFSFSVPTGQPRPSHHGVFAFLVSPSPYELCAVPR
Sequence of Cytochrome P450 2C19 (Homo sapiens) (P33261 whole entry, looked up): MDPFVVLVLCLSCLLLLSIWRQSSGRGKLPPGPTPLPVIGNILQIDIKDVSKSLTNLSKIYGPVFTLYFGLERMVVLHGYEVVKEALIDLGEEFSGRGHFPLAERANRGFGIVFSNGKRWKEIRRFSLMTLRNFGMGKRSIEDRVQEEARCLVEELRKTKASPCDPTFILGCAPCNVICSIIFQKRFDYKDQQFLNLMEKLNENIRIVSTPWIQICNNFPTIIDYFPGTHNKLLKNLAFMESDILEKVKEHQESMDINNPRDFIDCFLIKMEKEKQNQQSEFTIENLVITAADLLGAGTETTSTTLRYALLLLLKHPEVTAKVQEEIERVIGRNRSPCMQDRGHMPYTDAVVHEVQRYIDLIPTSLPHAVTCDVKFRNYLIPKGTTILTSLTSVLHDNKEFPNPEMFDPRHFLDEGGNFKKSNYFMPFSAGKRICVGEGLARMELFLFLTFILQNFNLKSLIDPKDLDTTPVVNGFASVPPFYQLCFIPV

For the compound `FC(F)(F)c1ccccc1Cl`, the Potency entry in test [1], in test [2], in test [3], in test [4], in [5] and in test [6] was “inactive” each time. In addition, the Potency result in [7] and in test [8] was “inactive” each time.
As to `CC[C@]1(O)C[C@H]2CN(CCc3c([nH]c4ccccc34)[C@@](C(=O)OC)(c3cc4c(cc3OC)N(C=O)[C@H]3[C@@](O)(C(=O)OC)[C@H](OC(C)=O)[C@]5(CC)C=CCN6CC[C@]43[C@@H]65)C2)C1`, the Potency entry in [1], in [10], in [11], in test [5], in test [6] and in [7] was “inactive” throughout. In addition, the Potency was 8.91 µM (active) in test [9] and 12.3 µM (active) in test [8].
On to `CC(CC1c2ccccc2CCc2ccccc21)CN(C)C` (stereo not drawn), for which the Potency entry in test [1], in test [12], in test [5] and in test [6] was “inactive” each time. The Potency in test [10] was 0.977 µM (active); in [11], 8.71 µM (active).
`Nc1nc2ccc([N+](=O)[O-])cc2s1`: the Potency result in [1] and in test [12] was “inactive” each time. Moreover, the Potency is 47.2 µM (active) in test [2], 30.6 µM (active) in test [4], 35.6 µM (active) in test [11] and 9.74 µM (active) in test [6].
Consider `O=C1c2ccccc2C(=O)C1(O)O`, for which the Potency in [2] is 54.8 µM (active); in test [4], 61.4 µM (active); in [10] it was 35.8 µM (active). Moreover, the Potency result in test [12], in test [7] and in [8] was “inactive” throughout.
Take `COc1cc(Nc2c(C#N)cnc3cc(OCCCN4CCN(C)CC4)c(OC)cc23)c(Cl)cc1Cl`: the Potency in [1] was 11.9 µM (active); in test [2], 29.8 µM (active); in test [3], 13.3 µM (active). For the same compound, the Potency entry in test [10], in test [5], in test [6] and in test [8] was “inactive” in each case.
Take `CCCCCCCCCCC(=O)O`: the Potency entry in test [1], in [12], in test [3], in test [10], in [6] and in test [7] was “inactive” each time. The Potency entry in [8] is “inactive”.
`C/C=C(/C(=C/C)c1ccc(O)cc1)c1ccc(O)cc1`: the Potency entry in [12], in test [4], in test [14], in test [9], in test [10] and in test [6] was “inactive” each time. Further, the Potency entry in test [7] is “inactive”. The max activation in [13] was 0.107%. For the same compound, in test [5], the Potency is 17.4 µM (active).
Turning to `COc1ccccc1NC(=O)c1cc2ccccc2cc1O`, the Potency entry in test [1], in test [12], in test [3], in test [10] and in test [7] was “inactive” in each case. In addition, the Potency in [4] was 24.3 µM (active); in test [11], 11.2 µM (active); in [5] it was 22.4 µM (active); in test [6] it was 1.78 µM (active); in [8], 28.3 µM (active).
In the case of `Nc1cccc2c1CN(C1CCC(=O)NC1=O)C2=O` (stereo not drawn), the Potency entry in [1], in test [2], in [3], in test [4] and in [9] was “inactive” in each case. In addition, the max activation in test [13] is -1%.
Take `CC1(C)[C@H](C(=O)O)N2C(=O)C[C@H]2S1(=O)=O`: the Potency result in test [1], in [2], in [12], in test [5], in test [6] and in test [7] was “inactive” throughout. For the same compound, the Potency entry in test [8] is “inactive”. For the same compound, the Potency in [11] is 30.9 µM (active).
Take `CC(=O)OCCN(CCOC(C)=O)c1ccc(N=Nc2ccc([N+](=O)[O-])cc2C#N)cc1`: the Potency entry in test [1] and in test [12] was “inactive” throughout. Moreover, the Potency was 54.5 µM (active) in test [2], 15.9 µM (active) in [5], 17.4 µM (active) in [7] and 3.56 µM (active) in test [8].
On to `CCCCCCNC(=O)n1cc(F)c(=O)[nH]c1=O`, for which the Potency result in [1], in test [6], in test [7] and in [8] was “inactive” each time. The Potency in test [4] was 15 µM (active); in test [14] it was 0.794 µM (active); in [11] it was 34.7 µM (active); in test [5], 15.5 µM (active). Also, in [13], the max activation was -10.4%.
For `CC(C)(C)CC(=O)OCC(=O)[C@@]1(O)CC[C@H]2[C@@H]3CCC4=CC(=O)C=C[C@]4(C)[C@H]3[C@@H](O)C[C@@]21C`, the Potency entry in [1], in [12], in [3], in [6] and in test [7] was “inactive” in each case. Further, the Potency in [10] was 38.9 µM (active); in test [11], 9.77 µM (active); in [5] it was 15.5 µM (active).
Consider `C[C@@H](CN(C)C)CN1c2ccccc2Sc2ccccc21`, for which the Potency entry in test [1], in test [12], in test [3] and in test [9] was “inactive” in each case. Further, the Potency in test [7] was 9.52 µM (active).
Turning to `O=C1C(=O)c2ccccc2C(O)=C1C1CCC(c2ccc(Cl)cc2)CC1` (stereo not drawn), the Potency result in test [1], in test [12], in [9], in test [10], in [11] and in test [6] was “inactive” each time. The Potency result in test [7] and in [8] was “inactive” in each case. The values for the Potency in test [2] and in test [14] were 16.8 µM (active) and 2.51 µM (active), respectively. Besides, the max activation in [13] was 0.127%.
As to `O=C(CCc1ccc(O)cc1)c1c(O)cc(O)cc1O`, the Potency result in [1], in [12], in test [3] and in test [7] was “inactive” throughout. Further, the Potency was 40.8 µM (active) in test [11], 20.5 µM (active) in test [5], 36.4 µM (active) in test [6] and 12.9 µM (active) in test [8].
With `CCCC(C(=O)OCCN(CC)CC)(c1ccccc1)c1ccccc1`, the Potency entry in test [1] and in test [6] was “inactive” in each case. The Potency was 10.6 µM (active) in [4]; 22.4 µM (active) in [13]; 10 µM (active) in test [14]; 15.8 µM (active) in test [9]; 21.9 µM (active) in test [11]; 13.8 µM (active) in test [5].
As for `O=C(OCC(O)CO)c1ccccc1Nc1ccnc2cc(Cl)ccc12` (stereo not drawn), the Potency result in [1], in test [12], in [3], in test [14], in test [9] and in test [7] was “inactive” each time. For the same compound, the Potency in test [4] is 11.9 µM (active); in test [10] it was 13.8 µM (active); in test [11] it was 8.71 µM (active); in [5], 15.5 µM (active). Further, the max activation in test [13] was -2.2%.
For the compound `CCOC(=O)c1ccccc1C(=C1C=C(Br)C(=O)C(Br)=C1)c1cc(Br)c(O)c(Br)c1`, the Potency result in [1], in [12], in test [11] and in test [7] was “inactive” each time. For the same compound, the Potency was 51.3 µM (active) in test [4] and 23.7 µM (active) in test [5].
